According to PubChem BioAssay AID1852 (Sanford-Burnham Center for Chemical Genomics, 2009):
The campaign covered roughly 2,500 compounds. About 1,100 (44%) were called active. The set was probably picked from earlier hits. The list shows a part of the results. A number with no mark means an inactive call.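 The calls were made as follows: active = inhibition above 50% at 4 µM in the single-point screen; inactive = inhibition of 50% or less.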

Test: blockers of TNF-a NF-kB luciferase induction – cell-based, HEK293T NF-kB-Luc, luminescence, selectivity assay for NOD1/NOD2 signaling inhibitor project, primary screen (AID 1852)
Conditions: TNF-a induced, 14 h, at 4 µM, active compounds read high

SMILES	inhibition
Cc1oc(-c2ccc(Cl)cc2)nc1CSCC(=O)NC1CCN(Cc2ccccc2)CC1	47.1%
COc1ccc(NC(=O)c2c(Nc3ccccc3)sc(C(=O)c3ccc(F)cc3)c2N)cc1	10%
COc1ccc(C2C(O)C(c3c[nH]c4ccccc34)=NN2C(=O)CCl)cc1 (stereo unspecified)	96.7% (active)
O=C1NC(=O)/C(=C\c2ccccc2Oc2ccc(F)c(F)c2)S1	55.7% (active)
CCCc1nc(SCC(=O)Nc2nnc(SCC)s2)c2c(=O)n(C)c(=O)n(C)c2n1	33.2%
COc1cccc(NC(=O)Nc2nc(-c3ccc(OC)c(OC)c3)cs2)c1	100% (active)
O=C(c1ccc(S(=O)(=O)c2ccc(F)cc2)c([N+](=O)[O-])c1)N1CCCCCC1	27.8%
CC1=CC(C)(C)Nc2ccc(OC(=O)CN3C(=O)C4CCCCC4C3=O)cc21 (stereo unspecified)	42.7%
CCOC(=O)c1c(C)[nH]c(C(=O)OCC(=O)N2CCN(S(=O)(=O)c3ccccc3)CC2)c1C	0%
CCOC(=O)c1c(NC(=O)CSc2ncn[nH]2)sc(C)c1C	37.2%
CC(=O)c1cccc(Nc2ncnc3ccc(Br)cc23)c1	60.8% (active)
CCc1ccc(S(=O)(=O)/N=C2\C=C(Nc3ccc(C(=O)O)cc3)C(=O)c3ccccc32)cc1	49.3%
COc1ccc(-c2cc(C(F)(F)F)nc(S(C)(=O)=O)n2)cc1	77.6% (active)
CC(=O)c1c(C)n(-c2ccccc2)c2ccc(O)cc12	68% (active)
CCc1ccc(CN(C)C(=O)CCc2nc3ccccc3n(-c3ccc(OC)cc3)c2=O)cc1	41.1%
CC(=O)c1ccc(-n2c(C)c(C(C)=O)c3cc(O)ccc32)cc1	50.8% (active)
CC(C)(C)CC(=O)Nc1ccc(S(=O)(=O)N2CCCC2)cc1	15.8%
CC1=CC(C)(C)Nc2ccc(OC(=O)CN3C(=O)CCC3=O)cc21	86.9% (active)
Oc1cc2c(cc1C(c1ccc(Br)cc1)N1CCCC1)OCO2 (stereo unspecified)	-3.2%
COc1ccc(NC(=O)/C(Cl)=C(/Cl)S(=O)Cc2ccccc2)cn1 (stereo unspecified)	104% (active)
O=C(NNC(=S)NC(=O)c1cccc([N+](=O)[O-])c1)c1ccc(Br)cc1	-11.7%

SMILES	inhibition
CSc1ncccc1C(=O)N1CCN(S(=O)(=O)c2cc(C)ccc2C)CC1	-21.1%
O=C(N/N=C/c1ccc([N+](=O)[O-])s1)c1cccc(Br)c1	66.8% (active)
CN(C(=O)COc1ccccc1C(=O)NCCOc1ccccc1)c1ccccc1	17.7%
COc1ccc(-c2cc(=O)oc3cc(O)ccc23)cc1	2.6%
Cc1nnc(SCC(=O)N2CCC(c3noc4ccc(F)cc34)CC2)s1	84.5% (active)
Cc1oc2c(c1C(=O)c1ccccc1)C(=O)C(=O)c1ccccc1-2	104% (active)
O=C(Nc1ccccc1C(=O)Nc1nnc(C(F)(F)F)s1)c1ccccc1	51% (active)
Nc1ncncc1-c1ccc2ccccc2c1	16.7%
COc1ccc(-c2cn[nH]c2-c2ccc(OCc3ccccc3F)cc2O)cc1OC	-1.5%
O=C1NC(=O)/C(=C/c2ccccc2OCc2ccccc2)S1	16.2%
CC(=O)N1CCCc2cc(S(=O)(=O)N3CCCC(C(=O)N4CCN(c5cccc(Cl)c5)CC4)C3)ccc21 (stereo unspecified)	57.4% (active)
COc1ccc(-c2csc(NC(=O)c3ccccc3NS(=O)(=O)c3ccc(C)cc3)n2)cc1	80.3% (active)
Cc1ccc(NC(=O)c2cc3c(s2)CCCC3)cc1S(=O)(=O)Nc1ccccc1Cl	69.1% (active)
C/C(=N\NC(=O)c1cc(Cl)ccc1O)c1ccc(Br)s1	48%
O=C(c1ccccc1)c1nn(-c2ccc(Cl)cc2)c(=O)cc1C(F)(F)F	54.8% (active)
COc1ccc(C(=O)O/N=C(\N)c2ccc(Br)cc2)cc1	-10.5%
Cc1sc2ncnc(N3CCC(C(=O)N(C)CC(=O)Nc4ccccc4Cl)CC3)c2c1C	50.3% (active)
COC(=O)c1ccccc1NC1=C/C(=N\S(=O)(=O)c2ccc(C(=O)O)cc2)c2ccccc2C1=O	106% (active)
COc1cccc(OCCOc2ccc(/C=C3/SC(=S)NC3=O)cc2)c1	-114%
Cc1sc(NC(=O)CSc2ncn(-c3ccccc3)n2)nc1-c1ccccc1	33.1%
C/C(=N\NC(=O)c1ccc(CN2CCc3ccccc3C2)cc1)c1ccccc1O	77.8% (active)

SMILES	inhibition
CCn1nc([N+](=O)[O-])c(C(C#N)c2nc3cc(C(F)(F)F)ccc3s2)c(Cl)c1=O (stereo unspecified)	34.1%
COc1ccc(-c2cn[nH]c2-c2ccc(O)cc2O)cc1	51% (active)
O=C(O)c1ccc(N/N=C/c2ccc(OC(=O)c3ccccc3Cl)cc2)cc1	7.7%
COc1ccccc1CNc1ncnc2sccc12	54.1% (active)
Cc1cc(C)c(S(=O)(=O)/N=C2\C=C(NS(=O)(=O)c3ccccc3)C(=O)c3ccccc32)c(C)c1	94.9% (active)
CCN(CC)C(=O)c1oc2ccc(S(=O)(=O)N3CC(C)CC(C)C3)cc2c1C (stereo unspecified)	31.2%
Cc1cc(OCC(=O)Nc2ccncc2)cc(C)c1Br	34.4%
O=C(CN1CCN(c2ccccn2)CC1)Nc1cccc(Br)c1	13.8%
Cc1ccc(NC(=O)c2ccccc2NS(=O)(=O)c2ccc(Cl)s2)cc1	71.2% (active)
COc1ccc(NC(=O)Cn2nnc(-c3ccccc3NS(=O)(=O)c3ccc(OC)cc3)n2)cc1	70.7% (active)
CC1Sc2ccc(S(=O)(=O)CCC(=O)N3CCN(c4ccccc4F)CC3)cc2NC1=O (stereo unspecified)	39.3%
O=C(COc1ccc2c(-c3ccccc3)cc(=O)oc2c1)Nc1cccnc1	34.1%
Cc1cc(Cl)c(S(=O)(=O)N2CCSCC2)cc1OCC(=O)NC1CCCCC1	44.2%
CCCOC(=O)c1ccc(Oc2cn[nH]c2-c2ccc(O)cc2O)cc1	17.1%
O=C(NC(=S)N1CCN(c2ccc(Cl)cc2[N+](=O)[O-])CC1)c1cccs1	53.9% (active)
Cc1[nH]c(=O)c(C(=O)/C=C/c2ccccc2)c2c1CCCC2	92% (active)
COc1ccc(NC(=O)/C(C#N)=C/c2cc(C)n(-c3ccc(N4CCOCC4)c([N+](=O)[O-])c3)c2C)cc1	15%
Cc1ccc(C(=O)O/N=C(\N)c2ccccn2)c(C)c1	61.4% (active)
O=C(Nc1nc2ccccc2n1Cc1ccc(Cl)cc1)c1ccco1	41.5%
